A selection: hits, their analogues and other compounds. The true share with any hit is near 6.1%.
D3 antag = D3 dopamine receptor (human) antagonism | D3R cells, DiscoveRx beta-arrestin luminescence, antagonist mode; hits give low values | AID 652054 | 2.5% of 360,000 active | max response, negative = inhibition, %; in the data active = max response below about -50%; inconclusive = no clear call, values can overlap the other calls; also: % is scaled to controls: 0 for no effect and ±100 for the full control effect
Target sequence (P35462 whole entry, looked up): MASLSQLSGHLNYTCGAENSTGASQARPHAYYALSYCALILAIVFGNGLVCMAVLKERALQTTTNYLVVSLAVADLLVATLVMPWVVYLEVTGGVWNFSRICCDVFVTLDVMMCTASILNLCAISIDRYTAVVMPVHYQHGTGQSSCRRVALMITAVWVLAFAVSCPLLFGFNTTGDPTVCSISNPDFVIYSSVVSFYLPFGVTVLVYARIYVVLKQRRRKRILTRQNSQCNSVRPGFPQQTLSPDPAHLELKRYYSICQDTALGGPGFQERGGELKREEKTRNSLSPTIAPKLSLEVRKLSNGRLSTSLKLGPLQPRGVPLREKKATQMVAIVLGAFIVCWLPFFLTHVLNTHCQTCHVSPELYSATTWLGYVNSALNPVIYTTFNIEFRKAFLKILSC
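Cells plated overnight at 1500 cells/well, then exposed to library compounds with dopamine controls for 90 minutes at 37 degrees C. DiscoveRx reagent added for 30–60 minutes at room temperature; luminescence read, quantitative HTS format.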
D1 agonist = human D1 receptor agonism. P21728. HEK293 T-REx D1 cells, calcium flux, agonist mode. activation, % at 2 µM. 1% of 360,000 active; in the data active = activation above about 30%; also: 0% is about no effect
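Agonism was scored from calcium flux recorded over 180 s (1 read/s) after pintool compound addition, following a 10-cycle baseline. Cells were inducible force-coupled HEK293 TREx D1, plated overnight at 30 C and loaded with no-wash calcium dye.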
D1 antag = blocks dopamine activation of the human D1 receptor; P21728; HEK293 TREx D1 cells, calcium flux, dopamine EC80; hits give low values; activity change, negative = inhibition, % at 10 µM; 3.2% of 360,000 active; in the data active = activity change below about -30%; also: % is scaled to controls: 0 for no effect and ±100 for the full control effect
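Kinetic fluorescence of a calcium dye serves as the read-out. D1-expressing Hek293 Trex cells, induced overnight at 30 C, are exposed to compound for 180 s before an EC80 dopamine addition, then read 180 s further.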
D1 potentiator = potentiators of human D1 dopamine receptor. HEK293 TREx D1 cells, calcium flux, dopamine EC20 potentiation. 0.036% of 360,000 active. AID 504651. P21728. potentiation, % at 10 µM; in the data active = potentiation above about 30%; also: 0% is about no effect
DRD3 agonist = activates the human D3 dopamine receptor | D3R DiscoveRx beta-arrestin cells, luminescence, 90 min | 0.58% of 410,000 active | max activation, % | P35462 | AID 652048; in the data active = max activation above about 30%; also: 0% is about no effect
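Agonist-mode cell screen: cells plated at 1500/well and incubated overnight at 37 °C, then exposed to library compounds for 90 min at 37 °C. Detection reagent was added for 30–60 min at room temperature, and luminescence was read.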
ERG-DNA inh = inhibitors of human ERG Ets domain-DNA interaction; P11308; fluorescence polarization, His-ERG Ets domain / labelled DNA; Potency, µM (titrated, usually from 76.9 µM), without a hit: at the highest dose FP activity, negative = inhibition, hits mostly inhibitors; 0.028% of 370,000 active; active = well fitted inhibition curve with a large enough effect in the polarisation, with a control signal flat; inconclusive = small, poorly fitted or top-dose-only effect, or effect the other way, or a change in a side signal; inactive = no such curve, though single readings can be large or run the other way; the % refers to the polarisation;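 also: polarization taken with two DNA probes labelled with fluorescein and Texas red; potency is read from the fitted curve at half-maximal effect; % of control where 0% means no effect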
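His-tagged ERG Ets domain (1 uM in the protein solution; 300mM KCl, 50mM Tris-HCl, 1mM EDTA, 1mM DTT, pH 7.5) received compound, then a probe mix of 5 nM fluorescein-DNA and 100nM Texas-615-DNA. Fluorescence polarization was read for both dyes.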
Active calls of the source: *; u = inconclusive; x = not tested or not shown; ! = not confirmed by another sample; [ ] = another dose, or the depositor's remark.

SMILES	D3 antag	D1 agonist	D1 antag	D1 potentiator	DRD3 agonist	ERG-DNA inh
COc1cccc(CNC(=O)CN2N=C(c3ccc(C)cc3)CCC2=O)c1	x	0	-8	2	33*	-1%
Cc1ccc(NC(=O)c2c(Nc3ccccc3C)sc(C(=O)c3ccccc3)c2N)cc1	x	6	1	-4	5	-1%
Cc1cc(C)nc(Nc2ccccc2Cl)n1	-70*	8	-15	-3	-15	1%
CCN(CC)c1ccc2cc(-c3nnc(-c4cccc(Cl)c4)o3)c(=O)oc2c1	x	416*	-14	38*	-3	-1%
CC(C)(C)NC(=O)C(c1ccnc2ccccc12)n1c(=O)c(-c2ccccc2)nc2ccccc21 (stereo unspecified)	2	x	x	x	3	x
COc1ccc(Nc2oc(COc3ccc(OC)cc3)nc2C#N)cc1	3	1	-34*	-13	-1	0%
O=C(CSc1nnc(COc2ccc(Cl)cc2)o1)N1CCCCC1	0	16	-31*	-6	-2	0%
CCOC(=O)C1=C(C)N=c2s/c(=C\c3ccc(OC(C)=O)c(OCC)c3)c(=O)n2C1/C=C/c1ccccc1 (stereo unspecified)	-56*	4	2	-1	-5	4%
CCOC(=O)c1nnc2cc(-c3ccccc3)nn2c1C	-74*	5	-2	-5	8	-14%
O=C(CSc1ncc(C(F)(F)F)cc1Cl)NCC1CCCO1 (stereo unspecified)	1	7	-2	-2	-6	2%
Cc1ccc(-c2csc3ncnc(N4CCN(Cc5ccccc5)CC4)c23)cc1	39	2	6	-5	-16	4%
Cc1ccc(-c2nn(C)c(=O)c3ccccc23)cc1CO	-50*	-2	-7	-1	-2	7%
O=C(NCc1cccc(F)c1F)C1CCC(=O)N(C2CC2)C1 (stereo unspecified)	-9	2	6	-10	-11	0%
O=C(c1ccc(F)cc1)N1CCN(Cc2ccccc2)CC1	u	4	-3	-4	-17	-7%
O=C(c1ccc([N+](=O)[O-])cc1[N+](=O)[O-])N1CCCC1	1	0	4	-3	1	8%
CCOc1ccc(NC(=O)CN(C)C(=O)c2ccc(OCC3CCCO3)cc2)cc1OCC (stereo unspecified)	7	1	-42*	-10	1	-4%
Cc1ccc(NC(=O)c2cc(-c3cccs3)nc3ccccc23)nc1	75	1	-48*	-11	7	-10%
COc1cccc(CNC(=O)c2ccc(C)c(NC3=NC4CS(=O)(=O)CC4S3)c2)c1 (stereo unspecified)	0	2	-32*	1	-13	2%
C=C(C)CN1C(=O)c2ccccc2C1=O	10	-2	x	-3	2	x
O=[N+]([O-])c1c(Nc2ccccc2O)ccc2nonc12	-25	3	-7	2	-7	-1%
COc1ccc(-c2noc(-c3ccc(NCc4ccc(C)cc4)c([N+](=O)[O-])c3)n2)cc1OC	x	7	-68*	1	3	2%
COc1ccc(C(=O)CN2CCN(S(=O)(=O)c3ccc(F)cc3)CC2)cc1	x	3	-30*	-4	-14	3%
Cc1n[nH]c(=S)n1/N=C/c1ccc(OCc2ccc(Cl)cc2Cl)cc1	-4	4	-9	-1	-7	3%
C=CCn1c(SCC(=O)Nc2sccc2C(N)=O)nc2sc(CC)cc2c1=O	75	1	-10	-5	35*	-4%
O=C(N/N=C/c1ccc(O)cc1)NC12CC3CC(CC(C3)C1)C2	0	3	5	-1	4	18%
SMILES	D3 antag	D1 agonist	D1 antag	D1 potentiator	DRD3 agonist	ERG-DNA inh
CN(Cc1ccc(C(C)(C)C)cc1)Cc1cccc2ccccc12	x	x	x	x	-11	x
Cc1ccc(S(=O)(=O)N2CCCC(C(=O)Nc3ccc(NC(=O)c4ccccn4)cc3)C2)cc1 (stereo unspecified)	11	2	-13	-2	6	4%
Cn1cncc1C#Cc1c(C=O)n(C)c2ccccc12	6	-2	x	-6	2	-6%
CCCCn1c(=O)n(CC(=O)Nc2ccc(OC)c(Cl)c2)c(=O)c2c1nc(CO)n2CCC	10	3	-1	1	5	-7%
c1ccc(COc2ccc(OCCN3CCCC3)cc2)cc1	-20	48*	1	-7	-21	-9%
COc1ccc(CC(N)c2csc(NC(=O)c3ccccc3OC)n2)cc1 (stereo unspecified)	15	x	x	x	2	x
O=C(O)c1ccccc1-c1ccc(C=c2sc3nc4cc(Br)cnc4n3c2=O)o1	-55*	x	x	x	-10	x
Cc1ccc(C)c(Nc2ncccc2C(=O)NCc2cccs2)c1	10	0	3	-9	-3	-1%
CCOC(=O)C1(Cc2ccccc2)CCN(Cc2cnn(-c3ccccc3)c2)CC1	-63*	1	4	-6	-9	-5%[15.4 µM]
COC(=O)N/N=C/c1ccc(OS(=O)(=O)c2ccc(C)cc2)c(OC)c1	-19	6	-9	0	-22	-2%
COc1cc(/C=N/NC(=O)CCC(=O)Nc2ccc(Br)cc2)ccc1O	-6	0	-12	-3	-6	-6%
Cc1cccc(-c2onc3ccc(C4(C)OCCO4)cc23)c1	31	4	2	4	4	6%
CSc1nc(NCC(C)O)c2c3c(sc2n1)CN(C)CC3 (stereo unspecified)	29	1	4	-5	-2	0%
Cc1cc(C)n(S(=O)(=O)c2ccc(C)c(C)c2)n1	6	3	13	2	-9	10%
CNC(=S)N(CCc1c(C)[nH]c2ccc(F)cc12)Cc1ccco1	-7	4	-29	-4	-4	0%
CC(=O)c1c(C)[nH]c(C(=O)Nc2ccc(Cl)c(S(=O)(=O)N(C)C)c2)c1C	-9	9	-50*	-19	0	-7%
COc1cc2c(cc1OC)C1=C(C#N)CC/C(=N\S(=O)(=O)c3cccc(Cl)c3)N1CC2	20	3	-74*	-10	20	-6%
NC(=O)CS(=O)(=O)c1ccc(Cl)cc1	8	0	0	-3	12	-2%
O=C1CCCCN1CCC(=O)N1CCCC(N2CCN(c3cccc(Cl)c3)CC2)C1 (stereo unspecified)	1	0	-4	4	-2	-10%
Cc1noc(NS(=O)(=O)c2ccc(N/C=C\C(=O)c3ccc(F)cc3)cc2)c1C	-22	3	-5	7	-2	-13%
